Experimental data taken from PubChem BioAssay (NCATS).
Inconclusive results are not listed. Values without a mark were called inactive. Active and inactive are the calls of the source. Calls come from the whole dose curve; as a rule, active = well fitted curve in the direction sought with a large enough effect; inconclusive = small, poorly fitted or top-dose-only effect, or another doubt; inactive = no such curve, though single readings can be large; an effect the other way counts as inactive or inconclusive.

assay: Vero cells viability qHTS for Zika virus inhibitors (AID 1347167); details: cytotoxicity counter-screen (Zika); series mostly up to 45.9 µM; activity change, negative = cytotoxicity: at the top concentration
Summary of the method: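 Counter-screen for cytotoxicity of hits from NS2B-NS3 protease qHTS. Overnight-attached cells (2.5 x 10^5 cells/mL, DMEM/4% FBS) were dosed in titration, incubated 24 to 48 hours, then assayed by CellTiter Glo.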
% is set by controls: 0 for no effect and ±100 for the full control effect.

Row | Compound | activity change, negative = cytotoxicity
1 | O=C(O)c1cc(N(Cc2ccc(C3CCCCC3)cc2)C(=O)c2ccc(Oc3ccccc3)cc2)ccc1O | -1.07%
2 | O=C(O)c1cccc(-c2ccc(-c3cn(C(=O)N4CCCCC4Cc4ccccc4)nn3)cc2)c1 (configuration not stated) | -8.06%
3 | N#Cc1ccc(N2N=C3c4ccc(C(=O)O)cc4CC[C@@H]3[C@@H]2C2CCCC2)cc1Cl | -3.01%
4 | CC#C[C@@H](CC(=O)O)c1ccc(OCc2ccc(CN3CCC4(C=Cc5ccccc54)CC3)s2)cc1 | -2.9%
5 | COc1ccc(-c2ccccc2)cc1NS(=O)(=O)c1cc(Cl)cc(Cl)c1O | -1.9% [at 26.9 µM]
6 | O=C(O)c1ccc(N2C(=O)/C(=C/c3ccc(-c4ccc([N+](=O)[O-])cc4)o3)C=C2c2ccccc2)cc1 | -0.0844%
7 | CC(C)(C)Sc1c(CC(C)(C)C(=O)O)n(Cc2ccc(Cl)cc2)c2ccc(OCc3ccc4ccccc4n3)cc12 | 0.418%
8 | CC#C[C@@H](CC(=O)O)c1ccc(OCc2cccc(-c3ccc(C(F)(F)F)cc3)c2)cc1 | 0.0744%
9 | O=C(O)c1ccc(S(=O)(=O)N(Cc2ccc(OC(F)(F)F)cc2)c2ncc(C(F)(F)F)cc2Cl)cc1 | 1.29%
10 | O=C(Nc1ccc(-c2ccc(Cl)c(Cl)c2)cc1)C1=C(O)c2ccccc2S(=O)(=O)N1 | -14.3%
11 | CC(O)(C(=O)O)C1CCC2(C)C1CCC1(C)C2CCC2C3(C)CCC(O)C(C)(COC4OC(CO)C(O)C(O)C4O)C3CCC21C (configuration not stated) | -1.11% [at 15.3 µM]
12 | CCCCCCCOc1cc2c(cc1/C(C)=C/c1ccc(C(=O)O)cc1)C(C)(C)CCS2(=O)=O | -16.7%
13 | Cc1cc(C)c2c(c1)C(N(Cc1cc(C(F)(F)F)cc(C(F)(F)F)c1)c1nnn(C)n1)CCCN2CC1CCC(C(=O)O)CC1 (configuration not stated) | -0.147%

assay: Tertiary RLuc qRT-PCR qHTS assay for Zika virus inhibitors (AID 1347169); details: infected Vero cells, reporter luminescence, 48-72 h; series mostly up to 45.9 µM; activity change, negative = inhibition: at the top concentration; note: nearly all actives have a fitted effect of over 55% in size; note: potency is the fitted concentration of half-maximal effect; for activity change, negative = inhibition: top concentration of the series differs between compounds
Summary of the method: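 Vero, 1,000 cells/well, o/n 37 C; cpd pinned in DMSO; ZIKV-RLuc Cambodian, MOI 1-2, 48-72 h 37 C; live-cell RLuc substrate, lum read at 1-1.5 h.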

Row | Compound | activity change, negative = inhibition | Potency
14 | O=C(Nc1ccc(/C=C/c2ccc(NC(=O)c3cc(S(=O)(=O)O)c4cccnc4c3O)cc2S(=O)(=O)O)c(S(=O)(=O)O)c1)c1cc(S(=O)(=O)O)c2cccnc2c1O | 59.5% [at 5.25 µM] | 
15 | C=C1/C(=C/C=C2\CCC[C@]3(C)[C@@H]([C@H](C)/C=C/[C@@H](C)C(C)C)CC[C@@H]23)C[C@@H](O)C[C@@H]1O |  | 3.3 µM (active)
16 | O=C(O)c1cccc(-c2ccc(-c3cn(C(=O)N4CCCCC4Cc4ccccc4)nn3)cc2)c1 (configuration not stated) |  | 2.62 µM (active)
17 | N#Cc1ccc(N2N=C3c4ccc(C(=O)O)cc4CC[C@@H]3[C@@H]2C2CCCC2)cc1Cl |  | 14.7 µM (active)
18 | O=S(=O)(Nc1cc(Cl)c(Oc2cnc3ccccc3c2)c(Cl)c1)c1ccc(Cl)cc1Cl |  | 9.3 µM (active)
19 | CC(C)(C)Sc1c(CC(C)(C)C(=O)O)n(Cc2ccc(Cl)cc2)c2ccc(OCc3ccc4ccccc4n3)cc12 |  | 11.7 µM (active)
20 | CC1=C(C(=O)OC2CCCCC2)C(c2ccc([N+](=O)[O-])cc2)C2=C(CC(C)(C)CC2=O)N1 (configuration not stated) | -24.2% | 
21 | COc1ccc2cc(-c3cc(-c4cc(Cl)cc(Cl)c4)nn3C(C)c3ccc(C(=O)NCCC(=O)O)cc3)ccc2c1 (configuration not stated) | -91.5% | 
22 | CC(C)C[C@H](C(=O)O)c1cc(-c2ccc(C(F)(F)F)cc2)cc(-c2ccc(C(F)(F)F)cc2)c1 |  | 9.3 µM (active)
23 | O=C(O)c1ccc(S(=O)(=O)N(Cc2ccc(OC(F)(F)F)cc2)c2ncc(C(F)(F)F)cc2Cl)cc1 |  | 18.6 µM (active)
24 | COc1ccc2nccc(C(=O)CC[C@@H]3CCN(CC#Cc4cc(F)cc(F)c4F)C[C@@H]3C(=O)O)c2c1 | -69.2% | 
25 | O=C(Nc1ccc(-c2ccc(Cl)c(Cl)c2)cc1)C1=C(O)c2ccccc2S(=O)(=O)N1 |  | 26.2 µM (active)
26 | Cc1noc(-c2ccc(-c3ccc(CC(=O)O)cc3)cc2)c1NC(=O)O[C@H](C)c1ccccc1Cl |  | 14.7 µM (active)
27 | CCC(C)/C=C(C)/C=C/C1=CC2=CC(=O)C3(C)OC(C)(O)C(C(=O)OC)C3C2=CO1 (configuration not stated) | 11% [at 26.6 µM] | 
28 | CC(O)(C(=O)O)C1CCC2(C)C1CCC1(C)C2CCC2C3(C)CCC(O)C(C)(COC4OC(CO)C(O)C(O)C4O)C3CCC21C (configuration not stated) | 31.1% [at 14.8 µM] | 
29 | C[C@H]1CO[C@@H]2Cn3cc(C(=O)NCc4ccc(F)cc4F)c(=O)c(O)c3C(=O)N12 | -62% | 
30 | COc1cc(C(=O)O)ccc1NC(=O)C1NC(CC(C)(C)C)C(C#N)(c2ccc(Cl)cc2F)C1c1cccc(Cl)c1F (configuration not stated) |  | 9.3 µM (active)
31 | CCCCCCCOc1cc2c(cc1/C(C)=C/c1ccc(C(=O)O)cc1)C(C)(C)CCS2(=O)=O |  | 2.94 µM (active)
32 | Cc1cc(C)c2c(c1)C(N(Cc1cc(C(F)(F)F)cc(C(F)(F)F)c1)c1nnn(C)n1)CCCN2CC1CCC(C(=O)O)CC1 (configuration not stated) |  | 16.5 µM (active)
